In the supplement of paper PMC8728848:
This excerpt belongs to a sample that is enriched for the strongest signals.

Experiments:
Assay in all cases: glycan array binding signal (z-score within array); higher = stronger binding
Settings in all cases: glycan notation: IUPAC condensed, linker removed
[1] = molecular target: Fuc(a1-2)Gal(b1-3)GalNAc(b1-4)[Neu5Ac(a2-3)]Gal(b1-4)Glc
Procedure, shortened: (§1)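 Glycan array binding is given as a within-array Z-score, which can be read as non-binding when negative. The arrays, 3228 of them, came from the Consortium for Functional Glycomics database and were retained only where the protein sequence was available. Z-scores were averaged across arrays of the same protein sequence at different concentrations or buffers and across linkers.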

[2] = molecular target: Fuc(a1-2)[Gal(a1-3)]Gal(b1-3)GlcNAc
Procedure, shortened: as §1

[3] = molecular target: Fuc(a1-2)[GalNAc(a1-4)]Gal(b1-4)GlcNAc
Procedure, shortened: as §1

Fuc(a1-4)GlcNAc = molecular target: Fuc(a1-4)GlcNAc
Procedure, shortened: as §1

Gal(a1-3)Gal(b1-4)GlcNAc = molecular target: Gal(a1-3)Gal(b1-4)GlcNAc
Procedure, shortened: as §1

[4] = molecular target: Gal(b1-3)[Fuc(a1-4)]GlcNAc
Procedure, shortened: as §1

[5] = molecular target: Gal(b1-3)[Fuc(a1-4)]GlcNAc(b1-3)Gal(b1-4)[Fuc(a1-3)]GlcNAc
Procedure, shortened: as §1

Gal3S(b1-3)GalNAc = molecular target: Gal3S(b1-3)GalNAc
Procedure, shortened: as §1

GalNAc(a1-3)Gal = molecular target: GalNAc(a1-3)Gal
Procedure, shortened: as §1

GalNAc(a1-3)GalNAc = molecular target: GalNAc(a1-3)GalNAc
Procedure, shortened: as §1

[6] = molecular target: GalNAc(b1-3)Gal(a1-4)Gal(b1-4)GlcNAc
Procedure, shortened: as §1

GlcA(b1-6)Gal = molecular target: GlcA(b1-6)Gal
Procedure, shortened: as §1

GlcNAc(b1-3)Gal(b1-4)Glc = molecular target: GlcNAc(b1-3)Gal(b1-4)Glc
Procedure, shortened: as §1

Man(a1-2)Man(a1-3)Man = molecular target: Man(a1-2)Man(a1-3)Man
Procedure, shortened: as §1

[7] = molecular target: Man(a1-2)Man(a1-3)[Man(a1-2)Man(a1-6)]Man(a1-6)[Man(a1-3)[Man(a1-6)]Man(a1-6)]Man(b1-4)GlcNAc(b1-4)GlcNAc
Procedure, shortened: as §1

[8] = molecular target: Neu5Ac(a2-3)Gal(b1-3)[Neu5Ac(a2-3)Gal(b1-4)]GlcNAc
Procedure, shortened: as §1

[9] = molecular target: Neu5Ac(a2-3)Gal(b1-4)GlcNAc(b1-3)Gal(b1-4)GlcNAc(b1-3)Gal(b1-4)GlcNAc
Procedure, shortened: as §1

[10] = molecular target: Neu5Ac(a2-3)Gal(b1-4)GlcNAc6S
Procedure, shortened: as §1

[11] = molecular target: Neu5Ac(a2-3)Gal(b1-4)[Fuc(a1-3)]GlcNAc(b1-3)Gal(b1-4)GlcNAc
Procedure, shortened: as §1

[12] = molecular target: Neu5Ac(a2-6)Gal(b1-4)GlcNAc(b1-2)Man(a1-3)[Neu5Ac(a2-6)Gal(b1-4)GlcNAc(b1-2)Man(a1-6)]Man(b1-4)GlcNAc(b1-4)GlcNAc
Procedure, shortened: as §1

[13] = molecular target: Neu5Ac(a2-6)GalNAc(b1-4)GlcNAc
Procedure, shortened: as §1

[14] = molecular target: Neu5Gc(a2-3)Gal(b1-3)[Fuc(a1-4)]GlcNAc
Procedure, shortened: as §1

Neu5Gc(a2-3)Gal(b1-4)Glc = molecular target: Neu5Gc(a2-3)Gal(b1-4)Glc
Procedure, shortened: as §1

Neu5Gc(a2-6)GalNAc = molecular target: Neu5Gc(a2-6)GalNAc
Procedure, shortened: as §1

Fuc(a1-2)Gal(b1-4)Glc = molecular target: Fuc(a1-2)Gal(b1-4)Glc
Procedure, shortened: as §1

Fuc(a1-2)Gal(b1-4)Glc6S = molecular target: Fuc(a1-2)Gal(b1-4)Glc6S
Procedure, shortened: as §1

Fuc(a1-2)Gal(b1-4)GlcNAc = molecular target: Fuc(a1-2)Gal(b1-4)GlcNAc
Procedure, shortened: as §1

[15] = molecular target: Fuc(a1-2)Gal(b1-4)GlcNAc6S
Procedure, shortened: as §1

Fuc(a1-2)Gal6S(b1-4)Glc = molecular target: Fuc(a1-2)Gal6S(b1-4)Glc
Procedure, shortened: as §1

[16] = molecular target: Fuc(a1-2)Gal6S(b1-4)Glc6S
Procedure, shortened: as §1

[17] = molecular target: Fuc(a1-2)[Gal(a1-4)]Gal(b1-4)GlcNAc
Procedure, shortened: as §1

[18] = molecular target: Fuc(a1-2)[GalNAc(a1-3)]Gal(b1-4)GlcNAc
Procedure, shortened: as §1

Gal(a1-3)Gal(b1-3)GlcNAc = molecular target: Gal(a1-3)Gal(b1-3)GlcNAc
Procedure, shortened: as §1

Gal(a1-3)Gal(b1-4)Glc = molecular target: Gal(a1-3)Gal(b1-4)Glc
Procedure, shortened: as §1

[19] = molecular target: Gal(a1-4)Gal(b1-3)GlcNAc(b1-2)Man(a1-3)[Gal(a1-4)Gal(b1-3)GlcNAc(b1-2)Man(a1-6)]Man(b1-4)GlcNAc(b1-4)GlcNAc
Procedure, shortened: as §1

Gal(a1-4)Gal(b1-4)GlcNAc = molecular target: Gal(a1-4)Gal(b1-4)GlcNAc
Procedure, shortened: as §1

Gal(a1-4)GlcNAc = molecular target: Gal(a1-4)GlcNAc
Procedure, shortened: as §1

[20] = molecular target: Gal(b1-4)GlcNAc(b1-2)[Gal(b1-4)GlcNAc(b1-4)]Man(a1-3)[Gal(b1-4)GlcNAc(b1-2)[Gal(b1-4)GlcNAc(b1-6)]Man(a1-6)]Man(b1-4)GlcNAc(b1-4)GlcNAc
Procedure, shortened: as §1

Gal3S6S(b1-4)GlcNAc6S = molecular target: Gal3S6S(b1-4)GlcNAc6S
Procedure, shortened: as §1

Gal6S(b1-4)GlcNAc = molecular target: Gal6S(b1-4)GlcNAc
Procedure, shortened: as §1

[21] = molecular target: GalNAc(a1-3)Fuc(a1-2)Gal(b1-4)GlcNAc(b1-3)[GalNAc(a1-3)Fuc(a1-2)Gal(b1-4)GlcNAc(b1-6)]GalNAc
Procedure, shortened: as §1

GalNAc(b1-3)Gal = molecular target: GalNAc(b1-3)Gal
Procedure, shortened: as §1

[22] = molecular target: Glc(a1-6)Glc(a1-6)Glc(a1-6)Glc
Procedure, shortened: as §1

Glc(b1-4)Glc = molecular target: Glc(b1-4)Glc
Procedure, shortened: as §1

Glc(b1-6)Glc = molecular target: Glc(b1-6)Glc
Procedure, shortened: as §1

[23] = molecular target: GlcNAc(a1-4)Gal(b1-4)GalNAc
Procedure, shortened: as §1

[24] = molecular target: GlcNAc(a1-6)Gal(b1-4)GlcNAc
Procedure, shortened: as §1

[25] = molecular target: GlcNAc(b1-2)[GlcNAc(b1-6)]Man(a1-6)[GlcNAc(b1-2)Man(a1-3)]Man(b1-4)GlcNAc(b1-4)GlcNAc
Procedure, shortened: as §1

Kdn(a2-3)Gal(b1-4)GlcNAc = molecular target: Kdn(a2-3)Gal(b1-4)GlcNAc
Procedure, shortened: as §1

[26] = molecular target: Neu5Ac(a2-3)Gal(b1-3)GalNAc
Procedure, shortened: as §1

[27] = molecular target: Neu5Ac(a2-3)Gal(b1-3)GlcNAc(b1-3)Gal(b1-4)GlcNAc
Procedure, shortened: as §1

[28] = molecular target: Neu5Ac(a2-3)Gal(b1-3)[Fuc(a1-4)]GlcNAc
Procedure, shortened: as §1

[29] = molecular target: Neu5Ac(a2-3)Gal(b1-3)[Fuc(a1-4)]GlcNAc(b1-3)Gal(b1-4)[Fuc(a1-3)]GlcNAc
Procedure, shortened: as §1

[30] = molecular target: Neu5Ac(a2-3)Gal(b1-3)[Neu5Ac(a2-6)]GalNAc
Procedure, shortened: as §1

[31] = molecular target: Neu5Ac(a2-3)Gal(b1-4)GlcNAc(b1-3)Gal(b1-3)GlcNAc
Procedure, shortened: as §1

[32] = molecular target: Neu5Ac(a2-3)Gal(b1-4)GlcNAc(b1-6)[Gal(b1-3)]GalNAc
Procedure, shortened: as §1

[33] = molecular target: Neu5Ac(a2-3)Gal(b1-4)GlcNAc(b1-6)[Neu5Ac(a2-3)Gal(b1-3)]GalNAc
Procedure, shortened: as §1

Neu5Ac(a2-3)GalNAc = molecular target: Neu5Ac(a2-3)GalNAc
Procedure, shortened: as §1

B1: M6PR (Bos taurus), P11456 (protein)
chain: MMSPLHSSWRTGLLLLLLFSVAVRESWQTEEKTCDLVGEKGKESEKELALLKRLTPLFNKSFESTVGQSPDMYSYVFRVCREAGNHSSGAGLVQINKSNGKETVVGRFNETQIFNGSNWIMLIYKGGDEYDNHCGREQRRAVVMISCNRHTLADNFN
[1]
  glycan array binding signal (z-score): 2.76
[2]
  glycan array binding signal (z-score): -0.012
[3]
  glycan array binding signal (z-score): -0.255
Fuc(a1-4)GlcNAc
  glycan array binding signal (z-score): -0.026
Gal(a1-3)Gal(b1-4)GlcNAc
  glycan array binding signal (z-score): -0.036
[4]
  glycan array binding signal (z-score): -0.132
[5]
  glycan array binding signal (z-score): 0.169
Gal3S(b1-3)GalNAc
  glycan array binding signal (z-score): -0.095
GalNAc(a1-3)Gal
  glycan array binding signal (z-score): 1.42
GalNAc(a1-3)GalNAc
  glycan array binding signal (z-score): 0.045
[6]
  glycan array binding signal (z-score): 0.285
GlcA(b1-6)Gal
  glycan array binding signal (z-score): -0.256
GlcNAc(b1-3)Gal(b1-4)Glc
  glycan array binding signal (z-score): 1.12
Man(a1-2)Man(a1-3)Man
  glycan array binding signal (z-score): -0.287
[7]
  glycan array binding signal (z-score): 3.23
[8]
  glycan array binding signal (z-score): -0.269
[9]
  glycan array binding signal (z-score): -0.446
[10]
  glycan array binding signal (z-score): -0.267
[11]
  glycan array binding signal (z-score): 0.517
[12]
  glycan array binding signal (z-score): -0.279
[13]
  glycan array binding signal (z-score): 0.219
[14]
  glycan array binding signal (z-score): -0.343
Neu5Gc(a2-3)Gal(b1-4)Glc
  glycan array binding signal (z-score): -0.187
Neu5Gc(a2-6)GalNAc
  glycan array binding signal (z-score): 1.03

B2: UEA-I (Ulex europaeus), P22972 (protein)
chain: SDDLSFKFKNFSQNGKDLSFQGDASVIETGVLQLNKVGNNLPDETGGIARYIAPIHIWNCNTGEVASFITSFSFFMETSANPKAATDGLTFFLAPPDSPLRRAGGYFGLFEDTKDNDSSYQTVAVEFDTIGSPVNFDDPGFPHIGIDVNRVKSINAERWNKRYGLNNVANVEIIYEASSKTLTASLTYPSDQTSISVTSIVDLKEILPEWVSVGFSGGTYIGRQATHEVLNWYFTSNLIN
[1]
  glycan array binding signal (z-score): -0.19
Fuc(a1-2)Gal(b1-4)Glc
  glycan array binding signal (z-score): 5.21
Fuc(a1-2)Gal(b1-4)Glc6S
  glycan array binding signal (z-score): 8.13
Fuc(a1-2)Gal(b1-4)GlcNAc
  glycan array binding signal (z-score): 6.42
[15]
  glycan array binding signal (z-score): 6.86
Fuc(a1-2)Gal6S(b1-4)Glc
  glycan array binding signal (z-score): 4.06
[16]
  glycan array binding signal (z-score): 8.02
[17]
  glycan array binding signal (z-score): 5.33
[18]
  glycan array binding signal (z-score): -0.183
[3]
  glycan array binding signal (z-score): 4.61
Gal(a1-3)Gal(b1-3)GlcNAc
  glycan array binding signal (z-score): -0.18
Gal(a1-3)Gal(b1-4)Glc
  glycan array binding signal (z-score): -0.172
Gal(a1-3)Gal(b1-4)GlcNAc
  glycan array binding signal (z-score): -0.186
[19]
  glycan array binding signal (z-score): -0.17
Gal(a1-4)Gal(b1-4)GlcNAc
  glycan array binding signal (z-score): -0.176
Gal(a1-4)GlcNAc
  glycan array binding signal (z-score): -0.174
[20]
  glycan array binding signal (z-score): -0.175
Gal3S6S(b1-4)GlcNAc6S
  glycan array binding signal (z-score): -0.174
Gal6S(b1-4)GlcNAc
  glycan array binding signal (z-score): -0.188
[21]
  glycan array binding signal (z-score): -0.158
GalNAc(b1-3)Gal
  glycan array binding signal (z-score): -0.18
[22]
  glycan array binding signal (z-score): -0.177
Glc(b1-4)Glc
  glycan array binding signal (z-score): -0.178
Glc(b1-6)Glc
  glycan array binding signal (z-score): -0.185
[23]
  glycan array binding signal (z-score): -0.175
[24]
  glycan array binding signal (z-score): -0.176
[25]
  glycan array binding signal (z-score): -0.186
Kdn(a2-3)Gal(b1-4)GlcNAc
  glycan array binding signal (z-score): -0.185
[26]
  glycan array binding signal (z-score): -0.18
[27]
  glycan array binding signal (z-score): -0.182
[28]
  glycan array binding signal (z-score): -0.181
[29]
  glycan array binding signal (z-score): -0.186
[30]
  glycan array binding signal (z-score): -0.17
[31]
  glycan array binding signal (z-score): -0.178
[32]
  glycan array binding signal (z-score): -0.183
[33]
  glycan array binding signal (z-score): -0.179
Neu5Ac(a2-3)GalNAc
  glycan array binding signal (z-score): -0.177
